Screening data: PubChem, National Center for Advancing Translational Sciences (NCATS)
In the library only some 19% were active in any assay of this set; here they are far more common.
HT1080-NT tox = kills 2HG-producing HT-1080-NT fibrosarcoma cells | AID 686970 | HT-1080-NT fibrosarcoma viability, CellTiter-Glo ATP luminescence, 48 h | 360,000 tested, 1.6% active | Potency, µM (top dose mostly 46.1 µM), without a hit: top-dose activity, negative = less viability, usual class: cytotoxic;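 further: NT is the 2HG producing partner of a matched IDH1 knockdown line; potency means the concentration at half of the fitted maximal effect; 0% = DMSO-treated cells and -100% = media-only wells without cells; nearly all actives have a fitted effect of over 55% in size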
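750 cells/well, RPMI + 5% FBS; 2 h settle, compound pin-transfer, 48 h at 37 degrees C. CellTiter-Glo 10 min RT, luminescence. Normalized to DMSO and media-only wells.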
TDP1 cell noCPT = qHTS for Inhibitors of human tyrosyl-DNA phosphodiesterase 1 (TDP1): qHTS in cells in absence of CPT. 420,000 tested, 15% active. Potency, µM (titrated, usually from 46.2 µM), without a hit: top-dose activity change, negative = growth inhibition, actives largely listed as inhibitors. DT40 Tdp1-/- hTDP1 cells, no CPT, ATP luminescence, 48 h; further: potency means the concentration at half of the fitted maximal effect; nearly all actives have a fitted effect of over 55% in size
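Growth kinetics read by CellTiter-Glo luminescence after ≥48 hr at 37 °C. Cells: DT40 Tdp1-/- stably carrying human TDP1, 400 per well, compound exposure in the absence of CPT (DMSO vehicle).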
ELG1 repair inh = inhibitors of ELG1-dependent DNA repair in HEK293T cells. AID 504467. HEK293T ELG1-luciferase reporter, luminescence, 16 h; DNA damage induced by 5-fluorouridine. 330,000 tested, 2.3% active. Potency, µM (titrated, usually from 46.1 µM), inactives show at the top dose activity change, negative = inhibition, hits mostly inhibitors; further: potency means the concentration at half of the fitted maximal effect; nearly all actives have a fitted effect of over 55% in size
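Reporter activity after DNA damage by 5-fluorouridine is monitored. Compound-treated cells incubate 16 hr at 37 °C, then ONE-Glo is added for 30 min before luminescence reading.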
IL1B secr inh = inflammasome signaling inhibition, IL-1 beta readout | THP-1 LPS/ATP IL-1B secretion, AlphaLISA, 16 h; hits give low values | activity change, % at 57.5 µM | 360,000 tested, 4.7% active; in the data active means activity change below about -50%; inconclusive means mostly about -30% to -49%
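THP-1 cells pretreated 1 hr with compounds (up to 57.5 uM final), then stimulated with LPS (250 ng/mL final) plus ATP (1.25 mM final); secreted IL-1B measured by AlphaLISA after 16 hr, decreased signal indicating inhibition.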
TDP1 cell CPT = DT40-hTDP1 cell growth loss with CPT; chicken DT40 Tdp1-/-;hTDP1 cells + 20 nM CPT, ATP luminescence, 48 h; Potency, µM (series often up to 46.2 µM), for the others: at the highest dose activity change, negative = growth inhibition, most hits filed as inhibitors; AID 686979; 420,000 tested, 12% active; further: potency means the concentration at half of the fitted maximal effect; nearly all actives have a fitted effect of over 55% in size
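Cell growth measured by CellTiter-Glo luminescence after a minimum 48 h, 37 C compound exposure with 20 nM CPT in Tdp1-knockout DT40 cells stably expressing hTDP1, seeded 400/well; qHTS titration format.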
HT1080 IDH1KD tx = kills HT-1080 cells with IDH1 knockdown. Potency, µM (top dose mostly 46.1 µM), for the others: top-dose activity, negative = toxicity, usual class: cytotoxic. HT-1080 IDH1 knockdown viability, ATP luminescence, 48 h. AID 686971. 360,000 tested, 2% active;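 further: potency means the concentration at half of the fitted maximal effect; 0% = DMSO wells and -100% = cell-free medium wells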
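CellTiter-Glo luminescence after 48 h compound exposure at 37 degrees C of IDH1-knockdown HT-1080 cells in 5% FBS RPMI. %Activity scaled between DMSO wells and cell-free media wells, with curves fitted and assigned curve classes.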
* = called active by the depositor; ? = inconclusive; . = no result given. Unless noted, the call rests on the fitted dose curve; in most records, active means well fitted curve in the direction sought with a large enough effect; inconclusive means small, poorly fitted or top-dose-only effect, or another doubt; inactive means no such curve, though single readings can be large; an effect the other way counts as inactive or inconclusive. Unless noted, on the % scale 0 is the no-effect control and ±100 the full control effect.

SMILES	HT1080-NT tox	TDP1 cell noCPT	ELG1 repair inh	IL1B secr inh	TDP1 cell CPT	HT1080 IDH1KD tx
COc1ccc(C2CC(c3ccccc3)=NN2C(=O)COC(=O)/C=C/c2ccc(O)c(OC)c2)cc1 (configuration not stated)	-18%	?	?	-9	?	-2%
CCc1ccc(S(=O)(=O)c2cn(C)c3cc(F)c(F)cc3c2=O)cc1	.	?	.	.	-23%	.
CC(=O)Nc1ccc(NC(=O)Cn2nc(C(=O)Nc3ccc(C)cc3)ccc2=O)cc1	-1%	23%	-7%	-18	-5%	8%
COc1ccc(-c2c3c(nc4sc(C(=O)Nc5ccc(Cl)cc5)c(N)c24)CC(C)(C)CC3=O)cc1	.	8.2µM*	.	.	16µM*	.
CC(C)OC(=O)c1cccc(C(=O)Oc2ccccc2)n1	3%	6%	?	30	1%	3%
Cc1cc(Cn2nc(C(=O)NCc3cccc(Br)c3)cc2-c2ccccc2)on1	?	?	?	-58*	?	-2%
CCSc1nnc(NC(=O)CSc2nc(CC)nc3c2c(=O)n(C)c(=O)n3C)s1	-2%	15µM*	?	-6	16µM*	1%
COc1ccc(-c2c3c(nc4sc(C(=O)Nc5cc(C)on5)c(N)c24)CCC3)cc1	20%	?	?	-88*	-21%	?
CCOC(=O)[C@]12CCC=C1N(Cc1cccc3ccccc13)C(=O)[C@H](CC(=O)NCCC(C)C)C2	?	21µM*	.	-55*	23µM*	?
c1coc(-c2cc3nc(NC4CCCCC4)ccn3n2)c1	20%	21µM*	.	-7	?	-1%
CCC(C)CN1C(=O)CN(S(C)(=O)=O)CC1(C)C(=O)NCc1ccccc1 (configuration not stated)	16%	-13%	.	13	9%	21%
COc1ccc(CCNC(=O)c2ccc(OCc3c(C)noc3C)c(OC)c2)cc1	-5%	-4%	0%	33	14%	-2%
COc1ccc(-c2nnc(NC(=O)c3ccc(S(=O)(=O)N4COCC4(C)C)cc3)o2)cc1	?	3.7µM*	-25%	25	3.7µM*	8.2µM*
Cc1ccc2c(c1)N(C(=O)CCC(=O)NC1CCC(C)CC1)CCO2 (configuration not stated)	?	?	4%	-12	?	7%
Cc1ccc(NC(=O)COC(=O)Cc2c[nH]c3ccccc23)cc1	-9%	-15%	.	6	-19%	0%
CCN(CC)S(=O)(=O)c1cc(OC)ccc1N=Nc1ccc(O)c2ncccc12	?	?	?	34	7.3µM*	?
C[C@]12CCC(=O)C=C1CC[C@@H]1[C@@H]2CC[C@@]2(C)[C@H]1CC[C@@]21CCC(=O)O1	-1%	9.2µM*	-13%	-13	?	-1%
CCCN(Cc1ccccc1)C(=S)Nc1ccc(SC(F)F)cc1	-13%	?	23µM*	-7	2%	-3%
O=C(OCC1OC(n2ncc(=O)[nH]c2=O)C(OC(=O)c2ccccc2)C1OC(=O)c1ccccc1)c1ccccc1 (configuration not stated)	-5%	?	-1%	6	16µM*	-1%
C=C(C)C(=O)OCC(O)COc1ccc(C(C)(C)c2ccc(OCC(O)COC(=O)C(=C)C)cc2)cc1 (configuration not stated)	?	21µM*	-27%	-64*	16µM*	?
COc1cccc(-c2cnc(C(O)c3ccc(Cl)cc3)[nH]2)c1 (configuration not stated)	4%	?	.	35	26µM*	-3%
CCOC(=O)c1ccc2c(c1)n(CC)c(/C=C/Nc1ccccc1)[n+]2CC	-5%	12µM*	?	0	18µM*	-11%
Cn1c(=O)c2c(nc(NCCc3ccccc3)n2Cc2ccc(Cl)c(Cl)c2)n(C)c1=O	.	6.5µM*	.	.	?	.
C=CCOC(=O)C1=C(C)NC(SCC)=C(C#N)C1c1ccc(Cl)cc1 (configuration not stated)	9.2µM*	0.52µM*	?	-26	0.73µM*	8.2µM*
CC(C)NC(=O)c1cc(C2CCCCN2C(=O)c2ccccc2)on1 (configuration not stated)	15%	-21%	.	30	-9%	23%
SMILES	HT1080-NT tox	TDP1 cell noCPT	ELG1 repair inh	IL1B secr inh	TDP1 cell CPT	HT1080 IDH1KD tx
Cc1nc2ccc(C(=O)N3c4ccccc4N=C(c4ccc(C(F)(F)F)cc4)C3C(=O)NC(C)(C)C)cc2[nH]1 (configuration not stated)	?	15µM*	.	37	?	?
CC(=O)Nc1ccc(NC(=O)/C=C/c2ccc(Cl)cc2)cc1	-10%	-8%	?	-13	-13%	11%
Cc1cc(Br)cc(/C=N/NC(=O)c2ccc3c(c2)OCO3)c1O	?	23µM*	?	69	18µM*	16µM*
CCOC(=O)CCc1c(C)c2cc3c(c(C)c2oc1=O)OCN(CCc1ccccc1OC)C3	.	?	.	.	29µM*	.
COc1ccccc1C(CNc1ccc(S(=O)(=O)N2CCCC2)cc1[N+](=O)[O-])N(C)C (configuration not stated)	?	?	12µM*	?	13µM*	-2%
c1ccc(-c2n[nH]c(-c3ccccn3)n2)cc1	8.2µM*	?	?	-12	?	5.8µM*
O=C(Nc1ccccc1F)C(Cc1ccccc1)n1cccc1 (configuration not stated)	.	15µM*	.	.	?	.
CC(=O)c1ccc(N2CCN(C(=O)COc3ccc4c(c3)CCC4)CC2)cc1	-1%	-28%	3%	12	?	3%
CCC(CC)C(=O)Nc1cccc(-c2nc3ncccn3c2C)c1	.	-28%	.	.	-11%	.
COc1ccccc1Nc1ncc(C(=O)N2CCC(C(N)=O)CC2)c2ccccc12	-6%	7%	0%	0	-1%	1%
CCCCC[C@H](C)N1C[C@H](COCc2ccccc2)Oc2cc(N3CC[C@H](O)C3)ccc2S1(=O)=O	?	?	.	-20	?	?
CCCN1CCC(=O)N([C@H](COc2ccccc2)CC(C)C)CC1	-5%	?	10%	-9	?	1%
COc1ccc(CNS(=O)(=O)CCNCc2ccccc2OC)cc1	0%	-25%	.	6	-16%	1%
Cc1cn2c(=O)cc(COC(=O)c3ccc(NC(=O)c4ccc(C(C)(C)C)cc4)cc3)nc2s1	.	?	.	.	-4%	.
COc1ccc(C(=O)Nc2cc(OC)c(Cl)cc2Cl)cc1	-18%	23µM*	25%	10	3%	-4%
CC(=O)N(C1=C(Cl)C(=O)c2ccccc2C1=O)C1CCCCC1	4.1µM*	0.52µM*	16µM*	-97*	0.46µM*	2.9µM*
